# Reference: PubChem BioAssay AID1851 (National Center for Advancing Translational Sciences (NCATS), 2009)
# Several values for one entry are separate records, joined by “and”; a condition that tells them apart may be missing. Equal entries are not always repeated. Among all 16,000 compounds or so, about 4,000 (25%) were called active. Inconclusive results (about 26%) are left out. These entries were drawn from the full list. Unmarked numbers belong to inactive results. The call rests on the fitted dose curve; in most records, active means well fitted curve in the direction sought with a large enough effect; inconclusive means small, poorly fitted or top-dose-only effect, or effect the other way; inactive means no such curve, though single readings can be large or run the other way.
# Target: Cytochrome P450 2C9 (Homo sapiens) (UniProt P11712)
# Sequence (P11712 whole entry, looked up): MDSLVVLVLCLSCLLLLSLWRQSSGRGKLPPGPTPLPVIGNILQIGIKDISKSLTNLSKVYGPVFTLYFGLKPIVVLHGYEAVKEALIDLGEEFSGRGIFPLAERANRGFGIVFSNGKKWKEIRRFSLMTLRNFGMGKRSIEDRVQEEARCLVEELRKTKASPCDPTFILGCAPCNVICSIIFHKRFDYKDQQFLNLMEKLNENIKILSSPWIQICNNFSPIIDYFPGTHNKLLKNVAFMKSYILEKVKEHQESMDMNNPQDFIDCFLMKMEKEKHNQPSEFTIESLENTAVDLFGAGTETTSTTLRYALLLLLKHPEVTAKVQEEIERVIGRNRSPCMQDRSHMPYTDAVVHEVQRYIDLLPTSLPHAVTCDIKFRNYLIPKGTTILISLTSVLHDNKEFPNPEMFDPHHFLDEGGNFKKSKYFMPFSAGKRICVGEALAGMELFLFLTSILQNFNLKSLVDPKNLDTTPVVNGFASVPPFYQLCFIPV
# Assay: Cytochrome panel assay with activity outcomes
# Settings: recombinant CYP, pro-luciferin dealkylation, luminescence, p450-cyp2c9; series mostly up to 57.1 µM; activity, negative = inhibition: at the top concentration
# On the % scale 0 is the no-effect control and ±100 the full control effect.
Compound,"activity, negative = inhibition",AC50
NS(=O)(=O)c1ccc(N=C2C(=O)Nc3ccccc32)cc1,0.554% [at 11.4 µM],
Cc1ccc(-c2ccc(CCC(=O)O)n2CC2CCCO2)cc1 (stereo not drawn),-16.3%,
CC(C)n1nnnc1-c1cc(Cl)cc(Cl)c1,-15.1%,
C/C(CCN1CCCCc2nc(C)c(C)cc21)=N\O[C@@H](C)c1cn([C@H](CO)Cc2ccccc2)nn1,6.66% [at 11.4 µM] and -0.809% [at 11.4 µM],
OC[C@@H]1NC[C@@H](O)[C@@H](O)[C@H]1O,-12.5%,
c1ccc(CCc2nc(-c3ccccc3)no2)cc1,,inactive
Cc1ccc(NC(=O)/C(=C\c2ccc([N+](=O)[O-])cc2)NC(=O)c2ccccc2)cc1,,11.2 µM (active)
COCCn1c(=O)c(C)nc2cnc(N3CCNCC3)nc21,16.1%,
COc1cccc(Nc2ncc3nc(-c4ccccc4)c(=O)n(C)c3n2)c1,-3.42%,
CCC(=O)Nc1ccc(C(=O)NNC(=O)c2cccs2)cc1,11.9%,
CCOC(=O)c1c(NC(=O)c2ccc(N3CCOCC3)c([N+](=O)[O-])c2)sc(C)c1C,-13.2%,
NCCc1nc(-c2nc(C(=O)O)cs2)cs1,-10.5% [at 11.4 µM],
Cn1cc(-c2nc3cnc(N4CCNCC4)nc3n(CCc3ccccc3)c2=O)c2ccccc21,,10 µM (active)
Cc1cc(NC(=O)CCCC(=O)OCC(F)(F)C(F)F)cc(C)c1C(=O)O,-17.2%,
C[C@@H]1CN(CCCn2c3ccccc3c3ccccc32)C[C@H](C)N1,,12.6 µM (active)
CCCCSc1nc(C)cc(NC(=S)Nc2ccc(OC)cc2)n1,-28%,
CC(C)c1cc(C(F)(F)F)nc(NNc2nc(C(C)C)cc(C(F)(F)F)n2)n1,-27.5% [at 11.4 µM],
CCC(CC)C(=O)Nc1ccc(C)c(O)c1,,3.16 µM (active)
O=C(CN1CCN(C2CCCCC2)CC1)NCCC1=CCCCC1,3.24%,
O=C(O)c1ccc(SSc2ccc(C(=O)O)cn2)nc1,,1.58 µM (active)
CC(C)(C)c1onc(OCP(=O)(O)O)c1C[C@@H](N)C(=O)O,6.09%,
COc1ccc2c(c1)nc(SCC(=O)c1ccc(Br)s1)n2C,,15.8 µM (active)
Cc1ccc(OCCCN2C(=O)C(=O)c3cccc(C)c32)cc1,,8.91 µM (active)
O=C(Nc1ccc2c(c1)OCCO2)c1cc2sccc2n1Cc1ccc(F)cc1,,3.55 µM (active)

Compound,"activity, negative = inhibition",AC50
O=C(O)CC1(CC(=O)O)Nc2ccccc2SC1=O,-2.99% [at 11.4 µM],
O=c1c(-c2nc3ccccc3s2)cccn1Cc1ccccc1,,3.16 µM (active)
COc1cc2c(c(O)c1OC)C(=O)C(OC)CCC2 (stereo not drawn),18.1%,
COC(=O)CSc1ncc(OC)c(OC)n1,6.45%,
CC(=O)Nc1ccc(N2CCCCC2)cc1,-0.405%,
CC(C)CNc1nc(N)[nH]c(=O)c1NC=O,-6.56% [at 11.4 µM],
O=C(Nc1cccc(F)c1)N1CCC2(CCNCC2)CC1,1.17%,
CCCC(=O)Nc1c(C)n[nH]c1C,-15.9%,
C=CCc1cc(C=O)cc(OC)c1OCc1ccc(Cl)cc1,,8.91 µM (active)
O=C(O)CC12C[C@H]3C[C@@H](CC(O)(C3)C1)C2,-4.71% [at 11.4 µM],
COc1ccc(/C(C#N)=C/c2c(-c3ccc(Cl)cc3)nc3c(C)cccn23)cc1,,5.01 µM (active)
O=C(Cc1ccc(S(=O)(=O)N2CCOCC2)s1)Nc1nc2c(s1)CCCC2,,15.8 µM (active)
O=C(c1csnn1)N1CCC2(CC1)CN(c1ccccn1)C2,29.9%,
O=P(O)(O)CCP(=O)(c1ccccc1)c1ccccc1,1.21%,
C=CC[C@@H]1C=C[C@@H](O/N=C\[C@@H](OC)[C@H](C)/C=C\CC(=O)OC)[C@@H](CO)O1,21.3% [at 11.4 µM],
CN1CCCN(C)C1c1cc([N+](=O)[O-])ccc1O,-15.9% [at 11.4 µM],
O=c1[nH]ncn2cccc12,-3.24%,
CN1CCN(c2ncc3nc(-c4cccs4)c(=O)n(CCc4ccccc4)c3n2)CC1,3.63%,
N/C(=N\O)c1cn([C@@H]2O[C@@H](CO)[C@H](O)[C@@H]2O)c2ncnc(NO)c12,-5.39% [at 11.4 µM],
O=C(Cn1cnc([N+](=O)[O-])c1)NCc1ccc(F)cc1,-25.7%,
O=C(Nc1cccc(C(F)(F)F)c1)c1ccc(Cn2cc(Br)cn2)o1,,8.91 µM (active)
Cc1ccc(C2CC2C(=O)NN)cc1 (stereo not drawn),,14.1 µM (active)
Brc1ccc(-c2nnc(-c3ccccc3)c(N3CCSCC3)n2)cc1,,10 µM (active)
CO[C@@H]1COC(=O)[C@H]2CCCN2C(=O)C/C=C\[C@@H](C)[C@H](OC)COC(=O)[C@H]2CCCN2C(=O)C/C=C\[C@H]1C,-0.816% [at 11.4 µM],

Compound,"activity, negative = inhibition",AC50
COc1cccc(Cn2c(=O)c(-c3cccs3)nc3cnc(N4CCNCC4)nc32)c1,,12.6 µM (active)
COc1ccc(NC(=O)N2CC3(CCN(C(=O)c4cccn4C)CC3)C2)cc1,-6.72%,
C#CCCCC(=O)Nc1ccccc1,2.83%,
CN(C)C(=O)c1ccc(-c2nc(NCc3cccs3)c3ccccc3n2)cc1,-26.2% [at 2.29 µM],
O=C(O)Cn1c(-c2ccccc2)nc2ccccc21,-9.81%,
Cc1ccc(OCCCC(=O)Nc2ccccc2C(F)(F)F)cc1,,7.94 µM (active)
O=S(=O)(c1ccccc1)N1CCC2(CCCN(c3ccccc3)C2)CC1,,1.26 µM (active)
COc1ccc(C(=O)N2CCC3(CC2)CN(C(=O)Nc2cccc(C#N)c2)C3)cc1,-1.23%,
CC(=O)N1CCC2(CC1)CCN(c1ccccn1)CC2,11.7%,
Cc1n[nH]c(=O)nc1NCc1ccccc1Cl,22.6%,
O=C1OCCC=C1[C@@H](O)CCc1ccccc1,5.4% [at 11.4 µM],
CCc1ccc(C(=O)COC(=O)C(Cc2ccccc2)NC(=O)C2CCC(C)CC2)cc1 (stereo not drawn),-22.4%,
COc1ccc(-n2c(=O)c(-c3cccs3)nc3cnc(N4CCNCC4)nc32)cc1,-27.1%,
C[C@@H](C(=O)Cc1ccc2ccccc2c1)[C@@H]1C[C@@]1(C)[C@@H](NP(=O)(c1ccccc1)c1ccccc1)c1ccccc1,,3.16 µM (active)
CCN(CC)CCOc1ccc2nc(N(C)C)sc2c1,-10.8%,
CC[C@H]1CC[C@H]2[C@@H]3CC=C4C[C@H](OC(C)=O)[C@@H](N)C[C@@]4(C)[C@H]3CC[C@@]12C,13.7% [at 11.4 µM],
Cc1cccc(C(=O)NC2CCN(C(=O)N3CCOCC3)CC2)c1,-27%,
COc1ccc(NC(=S)N2CCN(C/C=C/c3ccccc3)CC2)cc1OC,-4.86%,
O=c1cnc2cnc(N3CCNCC3)nc2n1Cc1cccs1,13.9%,
S=C(S)N1CCCC1,,2 µM (active)
COc1ccc(-c2cc(C(F)(F)F)nc(SCc3cccc(C(=O)O)c3)n2)cc1,,7.94 µM (active)
O=C(O)C1CCC(=O)N(C2CC2)C1c1ccccc1 (stereo not drawn),1.83%,
O=C(c1cc(C(F)(F)F)cc(C(F)(F)F)c1)N1CCC[C@@]2(CCN(c3ccccn3)C2)C1,-4.83%,
CCOc1ccc(/C(O)=C2/C(=O)C(=O)N(CCOCCO)C2c2cccnc2)cc1 (stereo not drawn),-25.7%,

Compound,"activity, negative = inhibition",AC50
O=C1CCC[C@@H](C(C(=O)OCc2ccccc2)C(=O)OCc2ccccc2)C1,,3.16 µM (active)
COC(=O)[C@@H]1CC[C@H](C)[C@@H](c2ccc(C)cc2)N1C(=O)c1ccc(/C=N\OC[C@@H]2O[C@H](c3ccccc3)C=C[C@@H]2Oc2ccc(OC)cc2)cc1,-16.2% [at 11.4 µM],
COC(=O)CSc1ccc2nnc(-c3ccc(F)cc3)n2n1,,10 µM (active)
COc1ccc(NC(=S)Nc2ccccc2)cc1,-15.3% [at 11.4 µM],
COC(=O)c1cc(=O)n(C2CC2)c(=NC2CC2)s1,18.9%,
CN(C)CCCN1c2ccccc2Sc2ccc3ccccc3c21,-11.1% [at 11.4 µM],
O=C(O)c1cc(N=Nc2ccc([N+](=O)[O-])cc2)ccc1O,-19.1% [at 11.4 µM],
Cc1ccc(NC(=O)Cn2cnc3c(cnn3C(C)(C)C)c2=O)cc1,,10 µM (active)
CC(=O)NC1=NC(=O)C(C)S1 (stereo not drawn),-14.5%,
O=c1c(-c2ccccc2)nc2cnc(N3CCNCC3)nc2n1C1CC1,,0.158 µM (active)
CCOC(=O)c1cnn(CCOC(=O)C(C)(C)C)c1NC(=O)C(C)(C)C,-32.9%,
COc1ccccc1-c1nc(NCc2ccccc2)c2ccccc2n1,16.9% [at 2.29 µM],
COc1ccc(C(=O)Nc2ccc(OCC(F)(F)C(F)F)c(C(F)(F)F)c2)cc1OC,,7.94 µM (active)
CC(Sc1nc(NCc2ccccc2)nc(N(C)C)n1)C(=O)Nc1ccccc1 (stereo not drawn),,0.562 µM (active)
O=C1c2ccccc2C(=O)N1CC(=O)N1c2ccccc2CCc2ccccc21,,3.55 µM (active)
COC(=O)[C@H](N)Cc1ccc(Cl)cc1,-6.72%,
CCOC(=O)C1=C(C)NC(C)=C(C(=O)OC)[C@H]1c1cccc([N+](=O)[O-])c1,,0.158 µM (active)
O=C(Oc1ccc2c(c1)CN(Cc1ccccc1)CO2)c1ccccc1,-0.387% [at 11.4 µM],
COc1cc(C(=O)NC(=S)Nc2cccc(-c3cc4ccccc4oc3=O)c2)cc(OC)c1OC,,3.55 µM (active)
O=C(O)CC[C@]1(C(=O)O)CCC(=O)c2ccccc21,-1.2% [at 11.4 µM],
CNc1cc(N2CCCCCC2)ccc1[N+](=O)[O-],,6.31 µM (active)
